Assay outcomes: PubChem BioAssay, Sanford-Burnham Center for Chemical Genomics
CYP2C19 activ: increases human CYP2C19 enzyme activity. recombinant CYP2C19, luciferin-H EGE luminescence; hits give high values; 0 = fully inhibited enzyme, 1 = untreated enzyme. activation factor at 5 µM. P33261. 96,000 tested, under 10 active. AID 1025;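 active = activation factor of at least 2 at 5 µM in the primary screen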;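 note: 0 = wells with 2.5 mM tranylcypromine and 1 = vehicle-only wells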
Target sequence (P33261 whole entry, looked up): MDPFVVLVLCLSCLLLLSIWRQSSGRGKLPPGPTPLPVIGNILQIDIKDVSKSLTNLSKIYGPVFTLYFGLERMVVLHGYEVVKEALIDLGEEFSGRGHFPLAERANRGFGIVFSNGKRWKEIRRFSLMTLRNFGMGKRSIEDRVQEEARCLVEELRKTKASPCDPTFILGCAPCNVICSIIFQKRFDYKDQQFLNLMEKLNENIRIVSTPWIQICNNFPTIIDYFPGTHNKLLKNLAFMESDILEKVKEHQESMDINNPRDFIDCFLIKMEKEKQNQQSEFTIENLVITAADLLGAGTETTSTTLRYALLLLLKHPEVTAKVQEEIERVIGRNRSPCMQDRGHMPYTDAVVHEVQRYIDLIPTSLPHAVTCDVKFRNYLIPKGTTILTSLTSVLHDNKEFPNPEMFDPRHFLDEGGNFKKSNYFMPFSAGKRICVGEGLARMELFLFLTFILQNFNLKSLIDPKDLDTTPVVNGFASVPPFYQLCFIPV
CYP2C9 inhib: inhibitors of human CYP2C9; P11712; CYP2C9 Supersomes, luciferin-H conversion, luminescence; inhibition, % at 5 µM; 96,000 compounds, 20% hits;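 active = blocking of liver enzyme CYP2C9 beyond about 50% at 5 µM, limit read from the data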
CD11b adhes enh: enhancers of human CD11b/CD18 binding to fibrinogen | P05107+P11215 | K562 CD11b/CD18 adhesion to fibrinogen, ATPlite luminescence | activation, % at 10 µM | 93,000 compounds, 0.07% hits;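 active = 10 µM primary screen giving 50% or more activity, confirmed by 40% or more on retest at that dose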
CYP2C19 inhib: human CYP2C19 inhibition; P33261; CYP2C19 Supersomes, luciferin-H EGE luminescence, 30 min; inhibition, % at 5 µM; 96,000 compounds, 21% hits; AID 778;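 active = CYP2C19 inhibition above a set limit at 5 µM in the primary screen, cut at about 50% in these data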;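 note: plate controls were negative control wells for no effect and 2.5 mM tranylcypromine positive control for full effect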
CYP2C9 act: increases human cytochrome P450 2C9 activity; P11712; recombinant CYP2C9, luciferin-H conversion, luminescence; hits give high values; factor 1 = untreated enzyme, 0 = blocked; activation factor at 5 µM; 96,000 compounds, 1.4% hits;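 active = activation factor of 2 or more for CYP2C9 at a 5 µM dose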;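 note: 0 = sulfaphenazole-blocked wells and 1 = vehicle-only wells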
Mac1 fbg inh: CD11b/CD18-fibrinogen binding inhibition | K562 CD11b/CD18 adhesion to fibrinogen, ATPlite luminescence; Mn2+ added to activate the integrin | inhibition, % at 10 µM | 93,000 compounds, 0.54% hits;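 active = primary inhibition of 50% or more at 10 µM, then 40% or more on retest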
* hit, by the source's call. Most compounds without a hit are left out; they make up all but 28% or so of the library.

For Cn1c(SCc2cccc(C(F)(F)F)c2)nnc1-c1ccco1 the results were CYP2C19 activ 0.3, CYP2C9 inhib 14, CD11b adhes enh -4, CYP2C19 inhib 72*, CYP2C9 act 0.9 and Mac1 fbg inh -3.
CCN=C1SC(C(=O)Nc2cccc(OCC)c2)CC(=O)N1CC (stereo unspecified) was read as CYP2C19 activ 0.1, CYP2C9 inhib 4, CD11b adhes enh 4, CYP2C19 inhib 87*, CYP2C9 act 1 and Mac1 fbg inh 3.
For COCCNC(=O)C1CC(=O)N(C2CCCC2)C1 (stereo unspecified) the results were CYP2C19 activ 1.2, CYP2C9 inhib 0, CYP2C19 inhib -16 and CYP2C9 act 1.
Screening COc1cccc(CNCC(=O)N2C(C)CCCC2C)c1 (stereo unspecified) returned CYP2C19 activ 0.5, CYP2C9 inhib 12, CD11b adhes enh -2, CYP2C19 inhib 49, CYP2C9 act 0.9 and Mac1 fbg inh -7.
`O=C(c1nc2ccccc2s1)N1CCN(c2ccccn2)CC1` gave CYP2C19 activ 0.7, CYP2C9 inhib 5, CD11b adhes enh 3, CYP2C19 inhib 27, CYP2C9 act 0.9 and Mac1 fbg inh -8.
O=C([C@H](Cc1ccccc1)NS(=O)(=O)c1ccc(Cl)cc1)N1CC[C@@]2(O)CCCC[C@H]2C1 was read as CYP2C19 activ 0.6, CYP2C9 inhib 35, CYP2C19 inhib 40 and CYP2C9 act 0.6.
COc1ccc(Nc2nc3ccccc3nc2-n2nc(C)cc2C)cc1 was read as CYP2C19 activ 0.8, CYP2C9 inhib -14, CD11b adhes enh -1, CYP2C19 inhib 23, CYP2C9 act 1.1 and Mac1 fbg inh -50.
`CCn1cc(C(=O)N2CCc3ccccc32)c(=O)c2cc(S(=O)(=O)N3CCCCCC3)ccc21` gave CYP2C19 activ 0.7, CYP2C9 inhib 67*, CD11b adhes enh 2, CYP2C19 inhib 29, CYP2C9 act 0.3 and Mac1 fbg inh 8.
`Cc1ccc(NCC(=O)Nc2ccc(Br)cc2)cc1F` gave CD11b adhes enh 0 and Mac1 fbg inh 14.
Screening CCOc1cc(S(=O)(=O)NCc2ccc(OC)cc2)c(OCC)cc1-n1cnnn1 returned CYP2C19 activ 0.7, CYP2C9 inhib 85*, CD11b adhes enh -1, CYP2C19 inhib 31, CYP2C9 act 0.1 and Mac1 fbg inh -6.
Screening CCCCCC(=O)Nc1ccccc1N1CCN(c2ccccc2)CC1 returned CYP2C19 activ 0.9, CYP2C9 inhib 34, CD11b adhes enh -6, CYP2C19 inhib 9, CYP2C9 act 0.7 and Mac1 fbg inh 3.
Screening CC1(C)CC2CC(C)(CN2S(=O)(=O)c2ccc(C(=O)Nc3ccc(Cl)c(S(=O)(=O)N4CCOCC4)c3)cc2)C1 (stereo unspecified) returned CYP2C19 activ 0.5, CYP2C9 inhib 62*, CYP2C19 inhib 47 and CYP2C9 act 0.4.
O=C(COCC(=O)Nc1cccc(C(F)(F)F)c1)Nc1cccc(C(F)(F)F)c1 was read as CYP2C19 activ 0.2, CYP2C9 inhib 17, CD11b adhes enh -4, CYP2C19 inhib 84*, CYP2C9 act 0.8 and Mac1 fbg inh 9.
CCOC(=O)CN1C(=O)C(Sc2n[nH]c(-c3ccc(O)cc3)n2)CCc2ccccc21 (stereo unspecified) was read as CYP2C19 activ 0.2, CYP2C9 inhib 94*, CD11b adhes enh 0, CYP2C19 inhib 82*, CYP2C9 act 0.1 and Mac1 fbg inh 12.
For Cc1cc(C2C(C#N)=C(N)SC(N)=C2C#N)c(C)s1 the results were CYP2C19 activ 0.1, CYP2C9 inhib 2, CD11b adhes enh 6, CYP2C19 inhib 92*, CYP2C9 act 1 and Mac1 fbg inh -5.
Screening C=CCSc1nc2ccccc2n1C(=O)/C=C/c1cc(OC)c(OC)c(OC)c1 returned CYP2C19 activ 0.5, CYP2C9 inhib 78*, CYP2C19 inhib 55* and CYP2C9 act 0.2.
For C=CCC1(O)C(=O)N2C(=C1C(=O)N1CCOCC1)c1ccccc1CC2(C)C (stereo unspecified) the results were CYP2C19 activ 0.9, CYP2C9 inhib 11, CD11b adhes enh 0, CYP2C19 inhib 5, CYP2C9 act 0.9 and Mac1 fbg inh -17.
COc1ccc(C2=Nc3ccccc3OC2)cc1 was read as CYP2C19 activ 0.3, CYP2C9 inhib 58*, CD11b adhes enh -3, CYP2C19 inhib 70*, CYP2C9 act 0.4 and Mac1 fbg inh 36.
